Where “and” joins values, the source holds several entries; their conditions need not be identical. Equal values may be shown once. Calls of active or inactive are those of the source.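 How the source made its calls, unless noted: active means compounds whose cell count with miR-34 switched on is under 0.7 times the count with it off; inactive means the rest.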 Where a SMILES comes first, the peptide text is derived from it. [ ]: non-standard residue; d: D form.
How the values were obtained:
[1] = tested on: Aerobactin synthetase IucA (Klebsiella pneumoniae); assay: IucA aerobactin synthetase inhibitors, biochemical, Tocris library, absorbance (AID 1345561; call rule not given here;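 further: 100% = enzyme without compound and 0% = no enzyme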); conditions: purified IucA enzyme assay, absorbance (OD) read-out; stronger effect = lower value;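 tested at 8 µM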
[2] = sensitizers of A549 cells to miR-34 induction, primary screen, imaging, A549 dox-inducible miR-34, nuclei and caspase counts (AID 1347080); conditions: A549 miR-34 inducible, Hoechst nuclei count, 48 h
[3] = viability rescue of complex I mutant cybrids, primary screen, cell-based, galactose medium, ATP luminescence (AID 1645843;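 active means z-score of at least 1.8 in each of two replicates, scored against plate mean and spread of sample wells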;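 further: positive z means more ATP and so rescue of galactose-driven cybrid death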); conditions: complex I mutant cybrid cells, 72 h, stronger effect = higher value
[4] = stronger effect = lower value, cell number ratio, induced over uninduced
[5] = measured here: relative caspase fold change +Dox/-Dox
[6] = measured here: total cells with miR-34 induction, stronger effect = lower value
[7] = measured here: total cells without miR-34 induction

SMILES	remaining activity [1]	fold change [2, 4]	fold change [2, 5]	cell count [2, 6]	cell count [2, 7]	z-score [3]
c1ccc(Oc2nc(NC3CCCCC3)c3[nH]cnc3n2)cc1	110% (inactive)	0.921 (inactive)	1.13	7420	8060	-0.49 (inactive)
CCCCCCNC(=O)Nc1ccc(S(=O)(=O)Nc2ccc(CCNC[C@H](O)COc3ccc(O)cc3)cc2)cc1	94.3% (inactive)	0.938 (inactive)	1.32	8320	8870	-0.435 (inactive)
CCN(CC)c1ccc(/C=N/NC(=O)c2ccc(O)cc2)cc1	100% (inactive)	0.945 (inactive)	1.02	5490	5810	0.055 (inactive)
CCCNC(=O)N1N=C(c2ccc(N)cc2)c2cc3c(cc2C1C)OCO3 (centres undefined)	101% (inactive)	0.903 (inactive)	1.06	8160	9040	0.065 (inactive)
CC(C)c1ccc(C(=O)c2cccs2)c(SCCCCCCCCN(C)C)n1	107% (inactive)	1.16 (inactive)	1.04	3590	3100	-1.04 (inactive)
O=C1c2ccccc2C(Cc2ccnc(F)c2)(Cc2ccnc(F)c2)c2ccccc21	102% (inactive)	0.93 (inactive)	1.37	8150	8760	0.3 (inactive)
O=C(O)Cc1cc2ccccc2nc1C(=O)O	129% (inactive)	0.938 (inactive)	1.06	8250	8790	0.145 (inactive)
CC(C)[C@H](NS(=O)(=O)c1ccc(-c2ccc(Br)cc2)cc1)C(=O)O	100% (inactive)	0.908 (inactive)	1.47	8980	9890	0.745 (inactive)
C=CCN1CCN(c2nc3ccccc3nc2C#N)CC1	112% (inactive)	0.901 (inactive)	1.37	8950	9930	0.335 (inactive)
N#CC(Cc1ccc(O)cc1)c1ccc(O)cc1 (centres undefined)	90.6% (inactive)	0.917 (inactive) and 0.865 (inactive)	0.401 and 1.73	5410 and 8710	5900 and 10100	2.66 (active)
NC(=O)N1c2ccccc2CC(O)c2ccccc21 (centres undefined)	111% (inactive)	0.942 (inactive)	0.846	8870	9420	-0.055 (inactive)
C1CCC2(CC1)CCNCC2	105% (inactive)	0.955 (inactive)	1.56	9280	9730	0.34 (inactive)
COc1cc(OC)c(C(=O)CCCCN2CCC3(CC2)NC(=O)NC3=O)cc1NS(=O)(=O)c1ccc(C(F)(F)F)cc1	118% (inactive)	0.962 (inactive)	0.689	8560	8900	-0.165 (inactive)
Cc1ccccc1N1CCN(S(=O)(=O)CC23CCC(C[C@@H]2NC(=O)[C@@H](N)CCS(C)(=O)=O)C3(C)C)CC1 (some centres undefined)	82.6% (inactive)	0.868 (inactive)	1.54	7420	8540	-0.14 (inactive)
Cc1c(C(=O)NC2CCCCC2)sc2nc3ccc(N)cc3n12	120% (inactive)	0.889 (inactive)	1.46	5970	6720	-0.625 (inactive)
O=C(O)c1ccc(/C=C2/SC(=S)N(c3cccc(C(F)(F)F)c3)C2=O)cc1	83.1% (inactive)	0.837 (inactive)	1.71	8080	9650	-0.215 (inactive)
CC(=O)N(O)[C@@H]1c2cc(C#N)ccc2OC(C)(C)[C@H]1O	89.1% (inactive)	0.882 (inactive)	2.17	8800	9980	0.655 (inactive)
C[C@@H]1CC2C3CCC4=CC(=O)C=CC4(C)C3(F)[C@@H](O)CC2(C)C1(O)C(=O)CO (some centres undefined)	110% (inactive)	0.804 (inactive)	0.753	7230	8990	0.725 (inactive)
CC(=O)NCC(=O)N[C@H](CCC(=O)O)C(=O)O (Ac-Gly-[dE]-OH)	103% (inactive)	0.899 (inactive)	0.513	9020	10000	-0.245 (inactive)
CCCCCCN(CCCCCC)C(=O)Cc1c(-c2ccc(Cl)cc2)[nH]c2ccc(Cl)cc12	102% (inactive)	0.89 (inactive)	0.984	5700	6410	-1.19 (inactive)
O=C1c2ccccc2CCC1CNCCc1ccc(O)cc1 (centres undefined)	104% (inactive)	0.994 (inactive)	0.835	8920	8970	-1.23 (inactive)
Cc1nn(C)c2nc(NNC(=O)Nc3cc(Cl)nc(Cl)c3)cc(C(C)C)c12	121% (inactive)	0.867 (inactive) and 1.06 (inactive)	1.04 and 1.03	5060 and 4050	5840 and 3820	-0.55 (inactive)
CCCCCCCNS(=O)(=O)c1cccc2c(Cl)cccc12	95% (inactive)	0.865 (inactive)	0.629	8130	9410	-0.5 (inactive)
COc1cccc(NC(=O)/C=C/c2ccc(Cl)cc2)c1	93.6% (inactive)	0.9 (inactive)	1.32	5860	6510	0.75 (inactive)
